# Measured values: the supplement of paper PMC10127200
# Structures can show the parent of a compound that is named as a salt.
# How the values were obtained:
# Test in all cases: Euclidean distance of Cell Painting phenotypic profile (signed KS, 77 features) to DMSO centroid (dimensionless distance); 5 or 10 uM (library dependent); higher = stronger phenotypic change vs DMSO (phenoactivity)
# Settings in all cases: 48 h
# 786-O = system: 786-O
# How it was run: (§1)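 Library compounds were applied at 10 or 5 uM, depending on the library, with 0.1% DMSO final, for 48 h to five cancer lines and a healthy fibroblast line. After staining, cells were imaged confocally at 20X across 9 fields per well, and Harmony extracted 77 features, each scored as a signed Kolmogorov-Smirnov statistic against vehicle wells on the same plate. Phenoactivity is the Euclidean distance between each profile and the median vehicle profile, with profiles first plate-position corrected, correlation-weighted and averaged over replicates at the top dose.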
# A549 = system: A549
# How it was run: as §1
# DU145 = system: DU145
# How it was run: as §1
# FB = system: FB
# How it was run: as §1
# HEPG2 = system: HEPG2
# How it was run: as §1
# OVCAR4 = system: OVCAR4
# How it was run: as §1
Compound,Euclidean distance (786-O),Euclidean distance (A549),Euclidean distance (DU145),Euclidean distance (FB),Euclidean distance (HEPG2),Euclidean distance (OVCAR4)
CNC(=O)c1cc(Oc2ccc(NC(=O)Nc3ccc(Cl)c(C(F)(F)F)c3)cc2)ccn1 [Sorafenib],2.08,2.51,1.74,1.78,2.93,2.28
C[C@H]1C[C@@H]2[C@H]([C@@H](O)C[C@@]3(C)[C@H]2CC[C@]3(O)C(=O)CO)[C@@]2(C)C=CC(=O)C=C12 [Methylprednisolone],1.37,1.96,1.76,1.79,2.31,2.07
Cc1cc(C#N)cc(C)c1Oc1nc(Nc2ccc(C#N)cc2)nc(N)c1Br [Etravirine (TMC125)],1.93,2.85,1.7,0.981,2.06,1.73
Cc1c(C(N)=O)cc([N+](=O)[O-])cc1[N+](=O)[O-] [Dinitolmide],0.913,1.4,0.756,0.814,0.831,1.38
Cc1cccc(Nc2cc(Cl)nc(SCC(=O)O)n2)c1C,1.08,0.839,0.785,0.914,0.873,0.647
CN(C[C@@H]1COCCO1)S(=O)(=O)Nc1ccc2ccc3ncc(-c4cnn(C)c4)cc3c(=O)c2c1,1,0.895,1.01,3.07,0.888,1
Nc1nc(NC2CC2)c2ncn([C@H]3C=C[C@@H](CO)C3)c2n1 [Abacavir sulfate],1.09,1.86,1.39,1.19,0.688,1.74
CC(C)c1cc(C(C)C)c(CC(=O)NS(=O)(=O)Oc2c(C(C)C)cccc2C(C)C)c(C(C)C)c1 [Avasimibe],4.24,1.79,0.813,0.86,0.752,0.819
Clc1ccc2c(c1)C(N1CCNCC1)=Nc1ccccc1O2 [Amoxapine],1.43,1.02,1.12,1.06,0.744,1.09
CCCOc1ccc2[nH]c(NC(=O)OC)nc2c1 [Oxibendazole],2.66,2.7,3.08,2.55,1.73,2.58
CC[C@@H](CO)NCCN[C@@H](CC)CO [Ethambutol HCl],1.4,1.22,0.738,0.916,1.17,0.884
C#C[C@]1(O)CC[C@H]2[C@@H]3CCC4=CC(=O)CC[C@@H]4[C@H]3C(=C)C[C@@]21CC [Etonogestrel],0.851,0.713,0.98,1.21,0.628,1.03
Cc1onc(-c2c(F)cccc2Cl)c1C(=O)N[C@@H]1C(=O)N2[C@@H]1SC(C)(C)[C@@H]2C(=O)O [Flucloxacillin sodium],1.14,0.772,1.17,1.12,0.664,1.72
CCN1CCN(c2cc3c(cc2F)c(=O)c(C(=O)O)cn3C2CC2)CC1 [Enrofloxacin],0.875,1.1,0.711,0.933,0.992,1.67
CC(C)(CCCCCC(O)CCCCCC(C)(C)C(=O)O)C(=O)O,0.76,0.809,0.925,0.851,0.375,1.06
CCCc1nn(C)c2c(=O)[nH]c(-c3cc(S(=O)(=O)N4CCN(C)CC4)ccc3OCC)nc12 [Sildenafil],1.51,0.754,0.716,1.08,0.767,1.17
O=C1Nc2ccccc2/C1=C1/Nc2ccccc2C1=O [Indirubin],1.05,1.12,0.786,0.965,1.58,1.03
O=C1c2c(O)ccc(O)c2C(=O)c2c(NCCNCCO)ccc(NCCNCCO)c21 [Mitoxantrone HCl],4.89,4.24,3.24,4.31,4.05,6.27
COc1c(N2CCNC(C)C2)c(F)cc2c(=O)c(C(=O)O)cn(C3CC3)c12 (stereo not given) [Gatifloxacin],0.648,0.598,0.774,0.851,0.876,1.07
OC1(c2ccc(Cl)c(C(F)(F)F)c2)CCN(CCCC(c2ccc(F)cc2)c2ccc(F)cc2)CC1 [Penfluridol],4.2,4.66,5.91,3.4,4.97,4.03
CN(C)CCC[C@@]1(c2ccc(F)cc2)OCc2cc(C#N)ccc21 [Escitalopram Oxalate],1.58,1.12,1.67,0.918,0.791,1.43
NCC(=O)O [Glycine],1.61,0.971,0.929,1,0.776,1.93
CCCCOCCOCCOCc1cc2c(cc1CCC)OCO2 [Piperonyl butoxide],0.659,1.99,0.875,0.892,1.06,1.04
Cn1c(=O)c2c(ncn2CC2OCCO2)n(C)c1=O [Doxofylline],1.15,0.81,0.772,0.965,0.408,1.15
CCCS(=O)(=O)Nc1ccc(F)c(C(=O)c2c[nH]c3ncc(Cl)cc23)c1F,0.904,1.4,0.951,1.12,2.17,0.992
